Key:
[1] = biological target: T1, Serine/threonine-protein kinase TBK1 (Homo sapiens) (UniProt Q9UHD2); conditions: at 10 µM
T1 sequence (whole entry): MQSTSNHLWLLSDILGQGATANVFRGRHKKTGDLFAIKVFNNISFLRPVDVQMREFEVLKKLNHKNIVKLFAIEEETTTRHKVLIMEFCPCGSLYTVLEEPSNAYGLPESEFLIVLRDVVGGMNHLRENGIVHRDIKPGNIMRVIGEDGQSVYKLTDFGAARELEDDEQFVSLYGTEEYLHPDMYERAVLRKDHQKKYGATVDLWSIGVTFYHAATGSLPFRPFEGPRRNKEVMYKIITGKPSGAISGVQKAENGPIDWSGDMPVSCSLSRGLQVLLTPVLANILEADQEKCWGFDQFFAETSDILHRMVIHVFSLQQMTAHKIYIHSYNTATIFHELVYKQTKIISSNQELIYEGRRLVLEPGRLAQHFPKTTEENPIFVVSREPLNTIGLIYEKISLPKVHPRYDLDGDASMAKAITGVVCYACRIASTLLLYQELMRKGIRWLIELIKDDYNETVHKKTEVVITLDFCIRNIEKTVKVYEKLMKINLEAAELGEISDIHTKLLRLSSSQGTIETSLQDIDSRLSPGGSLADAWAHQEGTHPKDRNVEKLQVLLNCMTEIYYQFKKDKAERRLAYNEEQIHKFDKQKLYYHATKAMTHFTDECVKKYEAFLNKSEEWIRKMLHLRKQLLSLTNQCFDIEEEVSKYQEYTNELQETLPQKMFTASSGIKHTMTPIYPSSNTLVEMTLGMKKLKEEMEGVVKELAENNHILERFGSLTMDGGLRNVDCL

[2] = biological target: T2, TGF-beta receptor type-1 (Homo sapiens) (UniProt P36897); conditions: at 1 µM
T2 sequence (whole entry): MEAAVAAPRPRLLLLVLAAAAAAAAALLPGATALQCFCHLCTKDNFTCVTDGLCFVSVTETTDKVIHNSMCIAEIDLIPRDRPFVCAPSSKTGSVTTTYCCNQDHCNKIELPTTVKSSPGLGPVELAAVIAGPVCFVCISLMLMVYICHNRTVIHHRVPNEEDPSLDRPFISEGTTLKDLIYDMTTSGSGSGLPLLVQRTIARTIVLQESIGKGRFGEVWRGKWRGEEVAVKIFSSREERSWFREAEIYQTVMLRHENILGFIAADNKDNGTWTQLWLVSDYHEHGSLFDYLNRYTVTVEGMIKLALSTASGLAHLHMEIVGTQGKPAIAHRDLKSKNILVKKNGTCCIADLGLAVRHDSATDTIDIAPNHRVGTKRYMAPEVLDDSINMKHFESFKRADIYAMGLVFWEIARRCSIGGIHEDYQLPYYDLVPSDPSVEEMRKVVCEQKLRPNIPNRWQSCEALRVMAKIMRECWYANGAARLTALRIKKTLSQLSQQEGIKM

[3] = biological target: T2, TGF-beta receptor type-1 (Homo sapiens); conditions: at 10 µM
[4] = biological target: Insulin-like growth factor 1 receptor (Homo sapiens) (UniProt P08069); conditions: at 1 µM
[5] = biological target: Insulin-like growth factor 1 receptor (Homo sapiens) (UniProt P08069); conditions: at 10 µM
[6] = biological target: T3, Inhibitor of nuclear factor kappa-B kinase subunit alpha (Homo sapiens) (UniProt O15111); conditions: at 1 µM
T3 sequence (whole entry): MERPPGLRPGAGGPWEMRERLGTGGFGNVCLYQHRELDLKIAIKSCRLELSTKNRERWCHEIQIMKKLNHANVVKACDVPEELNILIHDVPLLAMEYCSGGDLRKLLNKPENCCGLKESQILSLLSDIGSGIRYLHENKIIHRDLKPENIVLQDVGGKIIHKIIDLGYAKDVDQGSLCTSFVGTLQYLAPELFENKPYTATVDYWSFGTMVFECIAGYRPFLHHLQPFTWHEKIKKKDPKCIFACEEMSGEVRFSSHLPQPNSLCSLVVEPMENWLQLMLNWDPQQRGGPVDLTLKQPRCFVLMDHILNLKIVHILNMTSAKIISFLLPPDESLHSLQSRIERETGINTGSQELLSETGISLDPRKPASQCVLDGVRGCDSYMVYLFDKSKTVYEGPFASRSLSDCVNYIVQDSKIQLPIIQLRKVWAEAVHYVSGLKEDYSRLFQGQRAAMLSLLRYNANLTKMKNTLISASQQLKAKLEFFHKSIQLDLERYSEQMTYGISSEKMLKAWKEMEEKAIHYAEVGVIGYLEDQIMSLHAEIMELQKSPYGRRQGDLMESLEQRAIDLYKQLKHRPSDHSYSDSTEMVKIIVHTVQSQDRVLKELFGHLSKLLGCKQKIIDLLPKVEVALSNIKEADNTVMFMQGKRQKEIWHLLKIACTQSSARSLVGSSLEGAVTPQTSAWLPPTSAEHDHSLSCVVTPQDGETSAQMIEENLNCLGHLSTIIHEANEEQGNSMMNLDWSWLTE

[7] = biological target: T3, Inhibitor of nuclear factor kappa-B kinase subunit alpha (Homo sapiens); conditions: at 10 µM
[8] = biological target: T4, Inhibitor of nuclear factor kappa-B kinase subunit beta (Homo sapiens) (UniProt O14920); conditions: at 1 µM
T4 sequence (whole entry): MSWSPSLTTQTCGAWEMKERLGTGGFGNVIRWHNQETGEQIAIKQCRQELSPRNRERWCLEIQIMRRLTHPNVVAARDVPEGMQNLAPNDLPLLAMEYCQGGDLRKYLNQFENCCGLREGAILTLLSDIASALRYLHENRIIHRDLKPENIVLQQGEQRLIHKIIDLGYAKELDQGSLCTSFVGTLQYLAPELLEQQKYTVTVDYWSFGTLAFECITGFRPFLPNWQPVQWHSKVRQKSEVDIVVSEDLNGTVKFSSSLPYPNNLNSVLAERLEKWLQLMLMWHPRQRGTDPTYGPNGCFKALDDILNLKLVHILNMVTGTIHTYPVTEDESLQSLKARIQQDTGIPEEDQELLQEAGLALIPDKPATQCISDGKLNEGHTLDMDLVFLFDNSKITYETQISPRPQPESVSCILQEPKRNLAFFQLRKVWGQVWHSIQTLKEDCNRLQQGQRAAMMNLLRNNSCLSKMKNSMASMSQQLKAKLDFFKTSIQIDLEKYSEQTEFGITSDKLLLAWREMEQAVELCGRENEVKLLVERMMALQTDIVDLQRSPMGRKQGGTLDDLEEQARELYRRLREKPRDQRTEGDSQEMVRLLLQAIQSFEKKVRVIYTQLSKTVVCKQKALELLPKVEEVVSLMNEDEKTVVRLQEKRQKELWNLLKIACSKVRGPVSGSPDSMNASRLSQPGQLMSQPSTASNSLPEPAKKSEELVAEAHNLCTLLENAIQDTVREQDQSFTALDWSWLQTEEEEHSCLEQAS

[9] = biological target: T4, Inhibitor of nuclear factor kappa-B kinase subunit beta (Homo sapiens); conditions: at 10 µM
[10] = biological target: Insulin receptor (Homo sapiens) (UniProt P06213); conditions: at 1 µM
Chain of Insulin receptor (Homo sapiens) (P06213 28-758 limits assumed): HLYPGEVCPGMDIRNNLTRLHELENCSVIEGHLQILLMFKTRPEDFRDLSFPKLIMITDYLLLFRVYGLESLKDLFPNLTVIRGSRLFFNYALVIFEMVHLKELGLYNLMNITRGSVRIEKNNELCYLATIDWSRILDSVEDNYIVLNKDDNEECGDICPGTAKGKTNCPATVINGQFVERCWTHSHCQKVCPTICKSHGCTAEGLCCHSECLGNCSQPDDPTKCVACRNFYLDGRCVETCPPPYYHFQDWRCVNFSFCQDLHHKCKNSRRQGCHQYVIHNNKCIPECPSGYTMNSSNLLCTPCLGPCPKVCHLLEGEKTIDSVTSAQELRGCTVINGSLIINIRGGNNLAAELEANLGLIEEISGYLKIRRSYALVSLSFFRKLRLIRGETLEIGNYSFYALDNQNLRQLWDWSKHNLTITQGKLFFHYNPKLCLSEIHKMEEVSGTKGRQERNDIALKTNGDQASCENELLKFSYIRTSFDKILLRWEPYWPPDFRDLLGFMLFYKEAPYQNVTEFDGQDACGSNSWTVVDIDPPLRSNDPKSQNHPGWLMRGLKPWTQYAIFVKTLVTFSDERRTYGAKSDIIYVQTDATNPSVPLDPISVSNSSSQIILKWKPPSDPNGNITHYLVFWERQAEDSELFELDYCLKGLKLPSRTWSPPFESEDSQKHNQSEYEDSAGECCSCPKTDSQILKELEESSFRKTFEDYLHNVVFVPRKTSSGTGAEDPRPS
Chain of Insulin receptor (Homo sapiens) (P06213 763-1382 limits assumed): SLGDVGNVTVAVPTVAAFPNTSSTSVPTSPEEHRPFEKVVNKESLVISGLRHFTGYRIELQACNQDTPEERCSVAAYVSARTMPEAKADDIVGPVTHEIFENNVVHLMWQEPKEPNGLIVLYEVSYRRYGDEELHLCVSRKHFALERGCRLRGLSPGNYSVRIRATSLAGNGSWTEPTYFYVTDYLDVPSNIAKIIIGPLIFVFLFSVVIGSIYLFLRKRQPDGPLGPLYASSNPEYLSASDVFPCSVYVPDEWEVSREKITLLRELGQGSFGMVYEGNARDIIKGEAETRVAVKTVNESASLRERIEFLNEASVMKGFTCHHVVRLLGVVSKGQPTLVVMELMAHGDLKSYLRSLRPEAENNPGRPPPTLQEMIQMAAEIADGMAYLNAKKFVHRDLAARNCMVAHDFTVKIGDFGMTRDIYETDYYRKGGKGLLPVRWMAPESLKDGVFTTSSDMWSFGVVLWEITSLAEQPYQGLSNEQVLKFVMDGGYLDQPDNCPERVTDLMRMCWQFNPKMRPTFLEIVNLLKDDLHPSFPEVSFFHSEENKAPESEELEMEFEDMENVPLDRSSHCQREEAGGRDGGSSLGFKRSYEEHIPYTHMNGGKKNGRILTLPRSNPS

Chain of Insulin-like growth factor 1 receptor (Homo sapiens) (P08069 31-736 limits assumed): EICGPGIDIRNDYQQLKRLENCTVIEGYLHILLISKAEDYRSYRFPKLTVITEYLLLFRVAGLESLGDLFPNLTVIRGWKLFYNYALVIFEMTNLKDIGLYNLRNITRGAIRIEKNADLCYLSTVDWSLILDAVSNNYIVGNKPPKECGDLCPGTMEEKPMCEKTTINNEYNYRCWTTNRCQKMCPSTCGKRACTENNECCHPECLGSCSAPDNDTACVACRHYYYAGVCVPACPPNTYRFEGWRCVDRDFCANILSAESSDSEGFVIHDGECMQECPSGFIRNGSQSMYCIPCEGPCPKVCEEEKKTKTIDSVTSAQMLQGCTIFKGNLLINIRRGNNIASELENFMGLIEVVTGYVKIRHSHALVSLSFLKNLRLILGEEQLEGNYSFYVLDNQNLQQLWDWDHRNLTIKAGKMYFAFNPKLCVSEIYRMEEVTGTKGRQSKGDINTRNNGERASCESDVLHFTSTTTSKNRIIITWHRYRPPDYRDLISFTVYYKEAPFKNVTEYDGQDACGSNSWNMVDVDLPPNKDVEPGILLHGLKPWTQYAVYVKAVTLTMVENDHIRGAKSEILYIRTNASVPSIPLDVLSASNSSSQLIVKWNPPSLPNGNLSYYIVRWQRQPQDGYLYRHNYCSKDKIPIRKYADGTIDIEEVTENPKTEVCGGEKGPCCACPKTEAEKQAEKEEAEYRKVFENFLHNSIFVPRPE
Chain of Insulin-like growth factor 1 receptor (Homo sapiens) (P08069 741-1367 limits assumed): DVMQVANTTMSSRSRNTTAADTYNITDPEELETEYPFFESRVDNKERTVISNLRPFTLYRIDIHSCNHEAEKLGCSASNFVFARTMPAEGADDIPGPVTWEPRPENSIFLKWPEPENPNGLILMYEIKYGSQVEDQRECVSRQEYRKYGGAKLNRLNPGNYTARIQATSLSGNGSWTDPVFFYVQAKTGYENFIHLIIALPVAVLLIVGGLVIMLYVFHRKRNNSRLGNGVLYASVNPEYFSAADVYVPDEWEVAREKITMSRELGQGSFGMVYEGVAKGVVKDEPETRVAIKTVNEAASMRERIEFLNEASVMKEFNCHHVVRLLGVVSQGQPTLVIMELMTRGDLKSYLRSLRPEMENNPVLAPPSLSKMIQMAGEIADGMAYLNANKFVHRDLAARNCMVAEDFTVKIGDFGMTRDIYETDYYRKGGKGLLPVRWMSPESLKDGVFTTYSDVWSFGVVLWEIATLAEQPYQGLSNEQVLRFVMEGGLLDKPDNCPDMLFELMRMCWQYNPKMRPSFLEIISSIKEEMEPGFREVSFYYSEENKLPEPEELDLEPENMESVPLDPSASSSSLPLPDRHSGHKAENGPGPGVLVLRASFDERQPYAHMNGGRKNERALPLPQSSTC

O=[N+]([O-])c1ccc(-c2nc(-c3ccc(F)cc3)c(-c3ccncc3)[nH]2)cc1 was tested, and the residual activity [1] was 76%, the residual activity [2] was 61% and the residual activity [3] was 59%. It also gave a residual activity [4] of 97%, a residual activity [5] of 105% and a residual activity [6] of 119%. It also gave a residual activity [7] of 99%, a residual activity [8] of 129% and a residual activity [9] of 111%. The residual activity [10] was 107%.
